Laboratory results published in PubChem BioAssay (EPA / NIEHS).
Inconclusive results are not listed. Active and inactive are the calls of the source. Rule for the calls, unless noted: active = hit-call score of the fitted dose curve at least 0.9, where 1 is the maximum; inactive = score below 0.9.

Tests used:
[1] = biological target: human RAR-related Orphan Receptor gamma (RORg), RORC (gene 6097) (UniProt P51449); test: ATG_RORg_TRANS: Attagene TRANS-FACTORIAL HepG2 Assay for human RAR-related Orphan Receptor gamma (RORg) (AID 2283011; active = hit-call score of the fitted dose curve at least 0.9, where 1 is the maximum;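 for AC50: potency for induction of reporter transcripts above DMSO so activators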)
Chain of human RAR-related Orphan Receptor gamma (RORg), RORC (gene 6097) (P51449 whole entry, looked up, the tested form may be a part): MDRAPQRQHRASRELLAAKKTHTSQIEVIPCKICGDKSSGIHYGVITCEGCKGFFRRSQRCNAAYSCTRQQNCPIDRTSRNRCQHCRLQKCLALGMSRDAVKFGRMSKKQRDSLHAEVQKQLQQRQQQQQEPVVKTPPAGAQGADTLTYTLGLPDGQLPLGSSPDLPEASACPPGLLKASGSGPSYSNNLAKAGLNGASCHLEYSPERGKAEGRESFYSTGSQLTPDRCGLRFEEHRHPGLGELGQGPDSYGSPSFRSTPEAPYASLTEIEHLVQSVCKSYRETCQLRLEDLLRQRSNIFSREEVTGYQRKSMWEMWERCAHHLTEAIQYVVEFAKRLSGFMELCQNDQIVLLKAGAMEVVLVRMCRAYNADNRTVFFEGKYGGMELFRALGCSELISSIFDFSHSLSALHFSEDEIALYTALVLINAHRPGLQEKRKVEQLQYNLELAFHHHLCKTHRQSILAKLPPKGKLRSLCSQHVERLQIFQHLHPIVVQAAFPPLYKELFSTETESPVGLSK
In short: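 Readout: reporter transcript induction (RT-PCR, fluorescent primer extension, capillary electrophoresis) after 24 h compound exposure of transiently transfected HepG2 cells carrying a RORg-Gal4 chimera and GAL4-UAS reporters; DMSO served as baseline, with increasing signal fitted.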

[2] = biological target: Retinoic acid receptor RXR-alpha (Homo sapiens) (UniProt P19793); test: ATG_RXRa_TRANS: Attagene TRANS-FACTORIAL HepG2 Assay for human Retinoid X Receptor alpha (RXRa) (AID 2283012; active = hit-call score of the fitted dose curve at least 0.9, where 1 is the maximum)
Chain of Retinoic acid receptor RXR-alpha (Homo sapiens) (P19793 whole entry, looked up, the tested form may be a part): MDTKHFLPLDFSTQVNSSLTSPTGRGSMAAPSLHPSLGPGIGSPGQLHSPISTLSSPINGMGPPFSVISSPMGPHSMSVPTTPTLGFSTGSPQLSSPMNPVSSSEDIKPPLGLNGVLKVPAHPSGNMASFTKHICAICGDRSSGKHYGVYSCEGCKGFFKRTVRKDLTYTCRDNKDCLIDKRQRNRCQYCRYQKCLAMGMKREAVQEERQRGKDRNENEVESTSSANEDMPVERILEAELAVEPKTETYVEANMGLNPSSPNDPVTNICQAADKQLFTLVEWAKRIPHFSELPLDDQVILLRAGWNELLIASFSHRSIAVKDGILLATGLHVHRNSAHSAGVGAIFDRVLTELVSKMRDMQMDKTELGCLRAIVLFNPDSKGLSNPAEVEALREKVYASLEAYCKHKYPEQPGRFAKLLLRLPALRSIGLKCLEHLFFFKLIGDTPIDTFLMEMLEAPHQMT
In short: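 Transient transfection of human HepG2 with multiple GAL4-UAS reporter constructs; 24 h compound exposure; total RNA isolated, reverse-transcribed, PCR-amplified, 6-FAM labelled, HpaI-cut, resolved by capillary electrophoresis. Positive-direction fit versus DMSO.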

[3] = biological target: human Retinoid X Receptor beta (RXRb), RXRB (gene 6257) (UniProt P28702); test: ATG_RXRb_TRANS: Attagene TRANS-FACTORIAL HepG2 Assay for human Retinoid X Receptor beta (RXRb) (AID 2283013; active = hit-call score of the fitted dose curve at least 0.9, where 1 is the maximum)
Chain of human Retinoid X Receptor beta (RXRb), RXRB (gene 6257) (P28702 whole entry, looked up, the tested form may be a part): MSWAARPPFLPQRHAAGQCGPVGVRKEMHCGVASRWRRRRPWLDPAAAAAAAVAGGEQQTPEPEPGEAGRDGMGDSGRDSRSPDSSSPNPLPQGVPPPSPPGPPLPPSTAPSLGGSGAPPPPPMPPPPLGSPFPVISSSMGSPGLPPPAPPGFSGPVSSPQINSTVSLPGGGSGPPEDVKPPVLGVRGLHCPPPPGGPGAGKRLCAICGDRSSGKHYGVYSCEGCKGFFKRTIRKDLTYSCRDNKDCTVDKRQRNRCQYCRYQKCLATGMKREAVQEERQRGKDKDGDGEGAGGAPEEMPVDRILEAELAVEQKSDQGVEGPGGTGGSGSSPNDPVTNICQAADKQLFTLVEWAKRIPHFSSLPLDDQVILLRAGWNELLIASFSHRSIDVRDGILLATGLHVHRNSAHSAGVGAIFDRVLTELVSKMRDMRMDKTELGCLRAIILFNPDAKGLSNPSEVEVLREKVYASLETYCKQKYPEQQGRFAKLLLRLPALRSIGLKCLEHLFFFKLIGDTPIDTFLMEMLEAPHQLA
In short: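 Transfect HepG2 with GAL4-UAS multi-reporter constructs (chimeric NR-Gal4, TRANS format); dose compound 24 h; isolate RNA, RT-PCR, FAM primer extension, HpaI digest; quantify by capillary electrophoresis; positive direction vs DMSO.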

[4] = biological target: human Thyroid Receptor alpha (THRa1), THRA (gene 7067) (UniProt P10827); test: ATG_THRa1_TRANS: Attagene TRANS-FACTORIAL HepG2 Assay for human Thyroid Receptor alpha (THRa1) (AID 2283014; active = hit-call score of the fitted dose curve at least 0.9, where 1 is the maximum)
Chain of human Thyroid Receptor alpha (THRa1), THRA (gene 7067) (P10827 whole entry, looked up, the tested form may be a part): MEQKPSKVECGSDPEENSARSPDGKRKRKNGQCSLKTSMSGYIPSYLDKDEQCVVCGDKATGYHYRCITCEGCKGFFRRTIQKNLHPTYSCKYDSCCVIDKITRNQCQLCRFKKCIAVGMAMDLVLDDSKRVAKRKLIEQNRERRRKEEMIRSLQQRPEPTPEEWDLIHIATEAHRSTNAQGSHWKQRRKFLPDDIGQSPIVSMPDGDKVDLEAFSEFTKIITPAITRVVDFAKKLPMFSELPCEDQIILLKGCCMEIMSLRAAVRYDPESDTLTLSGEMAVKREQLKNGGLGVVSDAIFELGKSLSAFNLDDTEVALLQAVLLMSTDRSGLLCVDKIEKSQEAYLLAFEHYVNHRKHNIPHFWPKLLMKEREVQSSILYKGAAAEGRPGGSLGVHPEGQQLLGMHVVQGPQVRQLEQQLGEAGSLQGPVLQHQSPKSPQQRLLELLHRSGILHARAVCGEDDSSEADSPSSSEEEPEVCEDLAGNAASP
In short: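 HepG2 cells transiently transfected with multiplexed GAL4-UAS reporter units for exogenous chimeric THRa1-Gal4; reporter mRNA measured 24 h after dosing by RT-PCR, 6-FAM labelling, HpaI digestion and capillary electrophoresis. Gain-of-signal fitted versus DMSO baseline.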

[5] = read-out: E-selectin (Homo sapiens) (UniProt P16581); test: BSK_3C_Eselectin: BioMAP Diversity Plus: 3C Assay for Eselectin Biomarker Activity (AID 2283015); settings: primary human endothelial cells (HUVEC); actives raise or lower the signal
In short: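 Primary human umbilical vein endothelial cells (3C system) were dosed with chemical and cell-surface E-selectin measured by ELISA 24 h later. Bidirectional curve fitting used DMSO as negative control and baseline.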

[6] = read-out: Interleukin-1 alpha (IL1a), IL1A (gene 3552); test: BSK_BE3C_IL1a: BioMAP Diversity Plus: BE3C Assay for Interleukin-1 alpha (IL1a) Biomarker Activity (AID 2283016); settings: primary human bronchial epithelial cells; actives raise or lower the signal
In short: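 BE3C primary human bronchial epithelium; cpd 24 h; IL-1a by ELISA; bidirectional fit vs DMSO; parallel SRB (0.1% SRB, 10% TCA fix, 560 nm) for cytotoxicity.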

[7] = read-out: Monocyte Chemoattractant Protein-1 (MCP1), CCL2 (gene 6347); test: BSK_3C_MCP1: BioMAP Diversity Plus: 3C Assay for Monocyte Chemoattractant Protein-1 (MCP1) Biomarker Activity (AID 2283017); settings: primary human endothelial cells (HUVEC); actives raise or lower the signal
In short: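 Primary human umbilical vein endothelial cells (3C system) were exposed to test chemical for 24 h, after which MCP-1 was quantified by ELISA. Activity was fitted bidirectionally against DMSO as negative control and baseline.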

[8] = read-out: Monocyte Chemoattractant Protein-1 (MCP1), CCL2 (gene 6347); test: BSK_4H_MCP1: BioMAP Diversity Plus: 4H Assay for Monocyte Chemoattractant Protein-1 (MCP1) Biomarker Activity (AID 2283018); settings: primary human endothelial cells (HUVEC); actives raise or lower the signal
In short: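 ELISA read-out of MCP-1 from human vascular endothelial primary cells taken at 24 hours after compound exposure. Activity was fitted in both directions relative to DMSO, which served as negative control.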

[9] = read-out: Human Leukocyte Antigen - DR isotype (HLADR), HLA-DRA (gene 3122); test: BSK_3C_HLADR: BioMAP Diversity Plus: 3C Assay for Human Leukocyte Antigen - DR isotype (HLADR) Biomarker Activity (AID 2283019); settings: primary human endothelial cells (HUVEC); actives raise or lower the signal
In short: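 Primary human umbilical vein endothelial cells (3C system) were dosed with compound and cell-surface HLA-DR was quantified by ELISA at 24 h. Activity was fitted bidirectionally against DMSO as negative control and baseline.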

[10] = read-out: Interleukin-8 (IL8), CXCL8 (gene 3576); test: BSK_3C_IL8: BioMAP Diversity Plus: 3C Assay for Interleukin-8 (IL8) Biomarker Activity (AID 2283020); settings: primary human endothelial cells (HUVEC); actives raise or lower the signal
In short: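 ELISA read-out of IL-8 from human umbilical vein endothelium, measured 24 h after chemical dosing. Activity is expressed relative to DMSO negative control, with both increases and decreases fitted.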

[11] = read-out: Monokine induced gamma interferon (MIG), CXCL9 (gene 4283); test: BSK_3C_MIG: BioMAP Diversity Plus: 3C Assay for Monokine induced gamma interferon (MIG) Biomarker Activity (AID 2283021); settings: primary human endothelial cells (HUVEC); actives raise or lower the signal;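 for AC50: MIG protein level measured by immunoassay in the treated endothelial cultures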
In short: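 Read-out is ELISA detection of MIG on human umbilical vein endothelial cells, taken 24 h after dosing. Gain or loss of signal was scored relative to DMSO controls using bidirectional curve fitting.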

[12] = biological target: human Vitamin D Receptor (VDR), VDR (gene 7421) (UniProt P11473); test: ATG_VDR_TRANS: Attagene TRANS-FACTORIAL HepG2 Assay for human Vitamin D Receptor (VDR) (AID 2283022; active = hit-call score of the fitted dose curve at least 0.9, where 1 is the maximum)
Chain of human Vitamin D Receptor (VDR), VDR (gene 7421) (P11473 whole entry, looked up, the tested form may be a part): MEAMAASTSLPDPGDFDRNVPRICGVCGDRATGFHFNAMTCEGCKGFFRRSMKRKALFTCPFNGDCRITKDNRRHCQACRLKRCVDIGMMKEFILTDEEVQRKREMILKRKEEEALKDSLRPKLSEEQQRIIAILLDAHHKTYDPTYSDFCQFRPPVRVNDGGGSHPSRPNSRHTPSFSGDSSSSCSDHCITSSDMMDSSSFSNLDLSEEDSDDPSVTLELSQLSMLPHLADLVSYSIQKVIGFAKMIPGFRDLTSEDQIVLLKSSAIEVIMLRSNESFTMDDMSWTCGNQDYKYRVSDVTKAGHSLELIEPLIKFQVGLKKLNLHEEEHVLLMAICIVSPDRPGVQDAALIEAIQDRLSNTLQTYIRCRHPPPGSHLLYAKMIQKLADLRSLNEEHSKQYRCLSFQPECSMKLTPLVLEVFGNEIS
In short: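 HepG2 cells were transiently transfected with multiple GAL4-UAS reporter units, so signal reflects exogenous chimeric receptor-Gal4 activity. After 24 h compound exposure, reporter mRNA was measured by RT-PCR, fluorescent labelling and capillary electrophoresis, fitted for gain of signal versus DMSO.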

[13] = BSK_3C_SRB: Viability Assessment in the BioMAP Diversity Plus: 3C Assay (AID 2283023); settings: primary human endothelial cells (HUVEC);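 note: fitted both ways against DMSO so a hit may be signal rise or drop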
In short: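 Primary human umbilical vein endothelial cells in the 3C system were read 24 h after compound dosing. Total protein was stained with 0.1% sulforhodamine B after 10% TCA fixation and read at 560 nm, with bidirectional fitting against DMSO as baseline.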

[14] = read-out: Matrix Metallopeptidase 1 (MMP1), MMP1 (gene 4312); test: BSK_BE3C_MMP1: BioMAP Diversity Plus: BE3C Assay for Matrix Metallopeptidase 1 (MMP1) Biomarker Activity (AID 2283024); settings: primary human bronchial epithelial cells; actives raise or lower the signal
In short: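 Human bronchial epithelial cells (BE3C system) exposed to compound for 24 h; MMP1 then quantified by ELISA. Activity was fitted in both directions relative to DMSO.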

[15] = BSK_3C_Vis: BioMAP Diversity Plus: 3C Assay for Morphology Visualization (AID 2283025); settings: primary human endothelial cells (HUVEC);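 note: fitted both ways so gain or loss versus DMSO counts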;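 for AC50: light microscopy image of cell morphology used as background control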
In short: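 Chemicals were added to primary human umbilical vein endothelium, cells were incubated 24 h, and morphology was then visualized by light microscopy. Gain or loss of signal was fitted bidirectionally relative to DMSO.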

[16] = read-out: Pselectin, SELP (gene 6403); test: BSK_4H_Pselectin: BioMAP Diversity Plus: 4H Assay for Pselectin Biomarker Activity (AID 2283026); settings: primary human endothelial cells (HUVEC); actives raise or lower the signal
In short: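 ELISA read-out of P-selectin on human umbilical vein endothelium after 24 h of dosing. Values derive from bidirectional fitting relative to DMSO. Parallel SRB protein staining flagged overt cytotoxicity.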

[17] = BSK_4H_SRB: Viability Assessment in the BioMAP Diversity Plus: 4H Assay (AID 2283027); settings: primary human endothelial cells (HUVEC);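 note: cells exposed to compound for 24 h before staining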;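 for AC50: curves fitted both ways versus DMSO so AC50 may be loss or gain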
In short: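 Human umbilical vein endothelial cells, 24 h after chemical dosing; total protein measured by 0.1% sulforhodamine B staining after 10% TCA fixation, read at 560 nm. Bidirectional fitting against DMSO.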

[18] = BSK_BE3C_SRB: Viability Assessment in the BioMAP Diversity Plus: BE3C Assay (AID 2283028); settings: primary human bronchial epithelial cells
In short: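 Human primary bronchial epithelial cells were exposed to test chemicals for 24 h. Total protein in parallel cultures was then measured by staining with 0.1% sulforhodamine B after 10% TCA fixation, with absorbance read at 560 nm. Activity was fitted bidirectionally against DMSO.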

[19] = read-out: Thrombomodulin, THBD (gene 7056); test: BSK_3C_Thrombomodulin: BioMAP Diversity Plus: 3C Assay for Thrombomodulin Biomarker Activity (AID 2283029); settings: primary human endothelial cells (HUVEC); actives raise or lower the signal
In short: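 Read-out is ELISA of thrombomodulin on human umbilical vein endothelium 24 h after chemical dosing. Gain or loss of signal is scored relative to DMSO. Overt cytotoxicity is checked in parallel cultures by sulforhodamine B staining.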

[20] = read-out: Urokinase-type plasminogen activator receptor (uPAR), PLAUR (gene 5329); test: BSK_4H_uPAR: BioMAP Diversity Plus: 4H Assay for Urokinase-type plasminogen activator receptor (uPAR) Biomarker Activity (AID 2283030); settings: primary human endothelial cells (HUVEC); actives raise or lower the signal
In short: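 Primary human umbilical vein endothelial cells were exposed to chemical for 24 h before cell-surface uPAR was quantified by ELISA. Activity was fitted bidirectionally against the DMSO negative control baseline.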

Measured: AC50

Chain of E-selectin (Homo sapiens) (P16581 whole entry, looked up): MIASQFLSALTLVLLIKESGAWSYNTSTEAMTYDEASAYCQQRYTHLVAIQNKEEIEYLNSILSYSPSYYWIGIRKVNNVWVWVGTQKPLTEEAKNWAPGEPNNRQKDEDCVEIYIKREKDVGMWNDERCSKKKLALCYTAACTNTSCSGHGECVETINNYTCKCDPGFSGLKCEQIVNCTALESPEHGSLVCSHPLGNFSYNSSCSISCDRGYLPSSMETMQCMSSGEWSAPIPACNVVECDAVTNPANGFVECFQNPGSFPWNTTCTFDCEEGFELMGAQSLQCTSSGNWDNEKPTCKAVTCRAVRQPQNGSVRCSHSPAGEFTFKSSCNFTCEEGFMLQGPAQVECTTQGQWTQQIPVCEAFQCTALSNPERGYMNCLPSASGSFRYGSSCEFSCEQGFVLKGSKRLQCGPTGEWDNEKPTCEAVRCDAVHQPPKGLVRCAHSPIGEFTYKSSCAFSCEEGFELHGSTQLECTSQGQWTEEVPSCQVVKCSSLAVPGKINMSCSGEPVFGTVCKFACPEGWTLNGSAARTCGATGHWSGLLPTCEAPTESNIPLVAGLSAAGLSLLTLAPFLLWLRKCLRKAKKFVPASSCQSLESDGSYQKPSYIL

O=[N+]([O-])C(Br)(CO)CO
active: [5] 32.6 µM | [7] 30.5 µM | [8] 28.9 µM | [9] 16.5 µM | [10] 35.8 µM | [11] 34.9 µM | [13] 15.3 µM | [15] 37.5 µM | [16] 20 µM | [17] 20 µM | [20] 31.7 µM
inactive: [1] | [2] | [3] | [4] | [6] | [12] | [14] | [18] | [19]

Nc1ccc(Oc2ccc(N)cc2)cc1
not listed: [3] | [4] | [12]
inactive: all other assays above

CCCSC(=O)N(CCC)CCC
active: [1] 132 µM | [3] 34.1 µM
not listed: [2] | [11]
inactive: all other assays above

CCOc1cccc(C2(N3CCN(c4ccccc4)CC3)CCC(C)CC2)c1 (configuration not stated)
not listed: [2] | [4] | [11] | [16]
inactive: all other assays above

O=C(O)C1C2CCC(O2)C1C(=O)O (configuration not stated)
active: [5] 18.6 µM | [13] 24.4 µM | [15] 9.13 µM | [16] 16 µM | [20] 18.6 µM
inactive: all other assays above

CN(C)c1ccc(C(=O)c2ccc(N(C)C)cc2)cc1
active: [7] 2.3 µM | [9] 20 µM | [10] 2.55 µM | [13] 3.55 µM | [15] 5.81 µM | [17] 1.56 µM
not listed: [2] | [4] | [11] | [16]
inactive: all other assays above

c1ccc(NNc2ccccc2)cc1
active: [3] 100 µM
inactive: all other assays above
